SMILES strings stand for the structures. Where “and” joins values, the source holds several entries; their conditions need not be identical. Equal entries are not always repeated. In all, about 320,000 compounds went through this assay and about 2,100 (0.66%) were called active.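 How the source made its calls: active means inhibition above the mean inhibition of all tested compounds plus 3 SD, set per campaign (cut at about 40% in these data); inactive means the rest.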 Only a selection was taken, and actives are over-represented in it overall. The source holds several records for some structures; these can differ, active in one and inactive in another.

The target of this experiment is Induced myeloid leukemia cell differentiation protein Mcl-1 (Homo sapiens) (UniProt Q07820). The experiment in a line: MCL1-BIM peptide interaction disruptors – biochemical, fluorescence polarization, primary screen (AID 2057).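 Further: 0% = DMSO wells and 100% = unlabeled Bim-BH3 peptide control; higher means more loss of mP so more displacement of Bim peptide.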 The conditions noted are these: GST-MCL1 / FITC-Bim-BH3 fluorescence polarization; at 10.9 µM; stronger effect = higher value. On the technique in general: Fluorescence polarisation rises when a labelled molecule tumbles more slowly, as on binding a larger partner.
Chain of Induced myeloid leukemia cell differentiation protein Mcl-1 (Homo sapiens) (Q07820 whole entry, looked up): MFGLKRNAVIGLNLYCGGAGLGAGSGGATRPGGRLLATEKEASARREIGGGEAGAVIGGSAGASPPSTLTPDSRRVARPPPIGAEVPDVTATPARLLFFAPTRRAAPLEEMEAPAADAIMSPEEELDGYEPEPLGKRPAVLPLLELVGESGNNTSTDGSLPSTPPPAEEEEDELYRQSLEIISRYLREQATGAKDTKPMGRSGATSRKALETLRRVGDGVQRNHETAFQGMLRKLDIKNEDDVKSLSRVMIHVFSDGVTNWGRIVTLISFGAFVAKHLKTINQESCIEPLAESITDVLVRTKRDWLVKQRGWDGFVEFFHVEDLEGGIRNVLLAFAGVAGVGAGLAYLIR
One may read the inhibition as the change of the read-out against control, counted positive when it falls. For the compound `CN(C(=O)COC(=O)c1cc(-c2ccco2)nc2ccccc12)C1CCS(=O)(=O)C1` (configuration not stated), the inhibition was 105% (active).
With `Cc1nn(-c2ccc([N+](=O)[O-])cc2)c(N)c1-c1ccccc1`, the inhibition is -34.6% (inactive).
The result for `CCOc1cc(C(=S)N2CCOCC2)ccc1OS(=O)(=O)c1ccc(Br)cc1` reads 2.62% (inactive); that for `Cc1cccn2c(=O)c3cc(C#N)c(=NC(=O)c4cccnc4)n(CC4CCCO4)c3nc12` (configuration not stated), 44.1% (active).
As to `CS(=O)(=O)Nc1ccccc1N=C(c1ccccc1)c1ccccc1`, the inhibition was -1.05% (inactive).
The result for `Cc1ccc(S(=O)(=O)N2CC(C)N(S(C)(=O)=O)C2)cc1` (configuration not stated) reads 7.35% (inactive).
On to `Cc1oc2c(c1C(=O)N1CCOCC1)C(=O)c1ccccc1C2=O`, for which the inhibition was -4.11% (inactive).
Turning to `CCN(CC(=O)NCc1cccs1)c1nnnn1-c1ccccc1`, the inhibition was 3.16% (inactive).
Take `CCCn1c(C2CCCN2c2nc(-c3ccc(OC)cc3)cs2)nc2ccccc21` (configuration not stated): the inhibition was 11.8% (inactive).
The result for `Cc1cc(-c2nnc(SCC(=O)Nc3ccc(S(N)(=O)=O)cc3)n2N)n[nH]1` reads -7.81% (inactive).
Take `COc1cc(SC)ccc1C(=O)Nc1cc(C)ccn1`: the inhibition was 0.12% (inactive).
`O=C(OCc1cc(Cl)ccc1OC(F)F)c1cccnc1`: the inhibition is -0.26% (inactive).
The same measure for `O=c1[nH]c(N2CCOCC2)nc2ccccc12`: 2.38% (inactive).
The result for `CCOC(=O)c1c(N)sc(C(C)=O)c1C` reads 12.2% (inactive).
The result for `O=C(CCS(=O)(=O)c1ccc(Br)cc1)NCCc1ccc(Cl)cc1` reads -2.54% (inactive); that for `COC(=O)[C@H]1[C@H]2C[C@H]3c4[nH]c5ccccc5c4CCN3C[C@@H]2CC[C@@H]1O`, 2.37% (inactive) and 78.5% (active); that for `Cc1c(CN2CCCCC2)c(O)n(CCO)c(=O)c1C#N`, 18.2% (inactive).
As for `CC1=C(C(=O)OC(C)(C)C)C(c2ccc(Br)cc2)NC(=O)N1CCCC(=O)O` (configuration not stated), the inhibition was 2.27% (inactive).
The same measure for `Cc1cccn2c(=O)c3cc(C#N)c(=O)n(CCCN4CCOCC4)c3nc12`: 23.2% (inactive); for `O=C1Nc2ccccc2/C1=C/c1ccnc2ccccc12`: 4.28% (inactive).
The same measure for `CCOC(=O)C1CCN(C(=O)Nc2ccc(C)c(Cl)c2)CC1`: 4.72% (inactive); for `CCOc1ccc(NC(=O)COc2ccc(C(=O)NC3CCCc4ccccc43)cc2OC)cc1` (configuration not stated): -23.3% (inactive).
The result for `Cc1nn(-c2cc(Cl)ccc2N)c(=O)c2ccccc12` reads 0.14% (inactive); that for `Cc1ccc(C(=O)NC2CCCC(C)C2C)cc1S(=O)(=O)N1CCCCC1` (configuration not stated), -1.76% (inactive).
On to `O=C(NC(=S)Nc1ccc(S(=O)(=O)N2CCOCC2)cc1)c1ccccc1[N+](=O)[O-]`, for which the inhibition was 14.4% (inactive).
The result for `O=C(Cn1c(NCCO)nc2ccccc21)c1ccc(Cl)cc1Cl` reads -2.09% (inactive).
The result for `CNC(=O)N1c2ccccc2C=Cc2ccccc21` reads -1.86% (inactive); that for `CC[N+](C)(CC)CCC[n+]1c(-c2ccccc2)c2cc(N)ccc2c2ccc(N)cc21`, 122% (active); that for `O=C(OCC1O[C@@H](OC(=O)c2cc(O)c(O)c(O)c2)[C@@H](OC(=O)c2cc(O)c(O)c(O)c2)[C@@H](OC(=O)c2cc(O)c(O)c(O)c2)[C@@H]1OC(=O)c1cc(O)c(O)c(O)c1)c1cc(O)c(O)c(O)c1` (some centres not stated), 74.8% (active).
The same measure for `C=CCc1cccc(/C=N/NC(=O)COc2ccc(-n3cnnn3)cc2)c1O`: 11.2% (inactive).
As for `Oc1[nH]c2ccc(Br)cc2c1N=Nc1nn[nH]n1`, the inhibition is 6.9% (inactive).
The same measure for `CC(NC(=O)CSc1nc2c(cc1C#N)CN(C)CC2)c1ccccc1` (configuration not stated): 45% (active); for `COC(=O)CCCCCN1C(=O)NC(c2ccc(-c3ccccc3)cc2)C(C(=O)OCc2ccccc2)=C1C` (configuration not stated): 6.48% (inactive); for `CC1(C)Cc2c(C#N)c(SCc3nc4ccccc4[nH]3)nc(N3CCOCC3)c2CO1`: 3.45% (inactive).
The same measure for `COc1ccc(N2CC(C(=O)NCCN3C(=O)S/C(=C\c4cccnc4)C3=O)CC2=O)c(OC)c1` (configuration not stated): 166% (active).
The same measure for `Cc1cc(C)n2nc(C(=O)Oc3ccc4c(c3)OCO4)nc2n1`: 3.36% (inactive).
Take `O=C(COC(=O)C1CCN(S(=O)(=O)c2ccc3c(c2)OCCO3)CC1)Nc1ccccc1OC(F)F`: the inhibition is 0.49% (inactive).
For `O=C(NCCc1ccccc1)C1CCN(S(=O)(=O)c2ccc(Br)s2)CC1`, the inhibition was -0.6% (inactive).
The result for `COCc1cc(=O)n2[nH]c(C)c(-c3ccccc3)c2n1` reads 10.3% (inactive).
The same measure for `Cc1nc2cc(NC(=O)NCc3ccccc3)ccc2o1`: -6.46% (inactive); for `COC(=O)c1sc(C(F)(F)F)c(-c2ccccc2)c1S(=O)(=O)N(C)C`: 4.01% (inactive).
The result for `Cc1ccc(C(=O)O)cc1-c1ccc(/C=C2\SC(=O)N(CC(=O)Nc3ccc4c(c3)OCO4)C2=O)o1` reads 56.2% (active); that for `CC1CC(=O)N(CC(=O)Nc2cccc(Cl)c2)c2ccccc2S1(=O)=O` (configuration not stated), -4.67% (inactive).
For `Cc1c(C)c(C)c2[nH]c(=S)[nH]c2c1C`, the inhibition is -26% (inactive).
The same measure for `CCCN1C2=C(C(=O)CCC2)C(c2ccc(O)c(Br)c2)C2=C1CCCC2=O`: 43.5% (active); for `O=C(CNC(=O)c1ccccc1F)c1ccc(Br)cc1`: -5.03% (inactive); for `Cc1ccc(OCC(=O)Nc2ccccc2Sc2ccc(Cl)cc2)c([N+](=O)[O-])n1`: 3.45% (inactive).
The result for `C=CCc1ccccc1OCC(=O)N/N=C/c1ccccc1OCC` reads -1.1% (inactive); that for `CCC1SC2=NCCN2C1(O)c1ccc(Cl)cc1` (configuration not stated), 7.57% (inactive); that for `Cc1ccc(S(=O)(=O)Nc2nc3ccccc3nc2N2CCc3ccccc3C2)cc1`, 12.7% (inactive).
As to `COC(=O)C1CCN(C(=O)c2cc(=O)[nH]c3ccccc23)CC1`, the inhibition is -5.36% (inactive).
The same measure for `CCCN(C(=O)c1nc2nccc(C)n2n1)c1c(N)n(Cc2ccccc2)c(=O)[nH]c1=O`: 0.15% (inactive); for `NC1=NC2(CCCCC2)N(c2ccc(F)cc2F)C(N)=N1`: 10.2% (inactive); for `C=CCOc1cccc(C2C(C(=O)c3ccc(C)o3)=C(O)C(=O)N2c2nnc(C)s2)c1` (configuration not stated): 81.2% (active).
The same measure for `CCSc1nc2sc3c(c2c(=O)[nH]1)CC(C)(C)OC3`: 7.1% (inactive); for `Cc1ccn2cc(-c3nonc3C)cc2c1`: 11.9% (inactive).
The same measure for `Cc1nc2cc(S(=O)(=O)C(F)(F)F)ccc2s1`: -1.41% (inactive).

Values taken from PubChem BioAssay AID2057 (The Scripps Research Institute Molecular Screening Center, 2009).
